The results in this text go back to PubChem BioAssay (NCATS).

Structures are written as SMILES. Records with an inconclusive call do not appear. Calls of active or inactive are those of the source. Unless noted, the call rests on the fitted dose curve; in most records, active means well fitted curve in the direction sought with a large enough effect; inconclusive means small, poorly fitted or top-dose-only effect, or another doubt; inactive means no such curve, though single readings can be large; an effect the other way counts as inactive or inconclusive.

Assay [1] can be described thus: Cytometry Cell-Based qHTS for Inhibitors of the mTORC1 Signaling Pathway in MEF cells (AID 2668).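 Further: Tsc2-/- p53-/- mouse embryonic fibroblasts stably re-expressing wild-type Tsc2; percent cells positive for phospho-rpS6 Ser235/236 relative to propidium iodide stain; series mostly up to about 38 µM.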 The method, boiled down: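 Tsc2-/-, p53-/- MEFs re-expressing WT Tsc2; cpd 24 hrs, 37 degree Celsius; PFA fix, Alexa-488 p-rpS6 (Ser235/236) Ab 2 hrs RT, PI counterstain; Acumen 488nm scan; p-S6/PI ratio → % positive cells; PI count = viability.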
(In qHTS, concentration-response curves come from the screen itself.)

A short description of assay [2]: Validation screen for inhibitors of Lassa infection (AID 463096; calls by dose curve).
The nature of assay [3]: Validation screen for small molecules that induce DNA re-replication in MCF 10A normal breast cells (AID 463097). Further: nearly all actives have a fitted effect of over 60% in size. The method, boiled down: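 Image-based qHTS: normal breast cells are incubated with compound for 48 hr, stained with Hoechst, and scanned for total nuclear fluorescence. Compounds raising the fraction of nuclei with elevated DNA content count as re-replication inducers.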

Assay [4] deals with Ubiquitin carboxyl-terminal hydrolase 2 (Homo sapiens) (UniProt O75604). Nature of the assay: qHTS Validation Assay for Inhibitors of Ubiquitin-specific Protease USP2a Using CHOP2 as the Reporter (AID 463106). The method, boiled down:
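Readout was coupled fluorescence (Ex 485/Em 531 nm), read 60 min after adding 25 nM final Ub-CHOP2 and 25 nM reporter substrate. Beforehand, 10 nM final USP2 core had 30 min at RT with compound in pH 8.0 buffer. Curves were fitted after normalization to NEM and flagged for artifacts using time-zero reads.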

Assay [5] addresses DNA polymerase III PolC-type (Bacillus subtilis (strain 168)) (UniProt P13267). The assay is described as follows: qHTS Validation Assay for the Inhibitors of DNA Replication in Gram-Positive Bacteria (AID 485295). Further: potency means the concentration at half of the fitted maximal effect. Summed up: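 First, compound is mixed with the reconstituted replication complex and held at room temperature. Next, circular single-stranded M13Gori with nucleotides starts synthesis. Finally, PicoGreen in EDTA halts the reaction and stains double-stranded product for fluorescence reading.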

Assay [6] has as its target Tumor susceptibility gene 101 protein (Homo sapiens) (UniProt Q99816). The assay is described as follows: qHTS Validation Assay for Iinhibitors of HIV-1 Budding by Blocking the Interaction of PTAP/TSG101 (AID 485342; calls by dose curve). Summed up: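 Binding of a FITC-tagged PTAP-motif peptide (50 nM) to the Tsg101 binding domain (10 uM) is monitored by fluorescence polarization. Compounds are pin-delivered before peptide addition, and incubation runs 20 min at room temperature.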

Assay [7] can be described thus: qHTS Validation Assay to Find Inhibitors of Chronic Active B-Cell Receptor Signaling (AID 485345; active means well fitted curve in the direction sought with a large enough effect in the main read-out, with a control signal flat, not every such curve was filed as active). Summed up:
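Read-out: ratio of filter-corrected green (IkappaBalpha fusion) to red (native) luciferase signal in doxycycline-induced TMD8 cells after 4 h at 37C. Titration spanned 46 uM–3 nM; Data were normalised to basal cells and 10 uM MG-132 wells.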

For assay [8], the target named is Beta-2 adrenergic receptor (Homo sapiens) (UniProt P07550). The assay is described as follows: qHTS validation assay of beta-arrestin-biased ligands of beta2-adrenergic receptor (AID 485366). The method, boiled down:
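Compound series up to 46 microM applied to beta2-AR/beta-arrestin Tango cells, 18 hr, 37 degrees C, 5% CO2. Read-out: tTA-driven luciferase luminescence, converted to %Activity; concentration-response curves assigned curve classes.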

The target of assay [9] is ATP-dependent 6-phosphofructokinase (Trypanosoma brucei brucei) (UniProt O15648). The assay is described as follows: qHTS Validation Assay to Find Inhibitors of T. brucei phosphofructokinase (AID 485368). Further: potency means the concentration at half of the fitted maximal effect. Summed up:
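qHTS format, up to 57 uM. PFK 1.25 nM; F6P 0.5 mM; ATP 0.1 mM; 5 mM MgCl2, 0.01% Tween20, 0.1% BSA; 0.1 M TEA pH 8.0; 45 min RT; ADP-Glo readout; no-enzyme control = full inhibition.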

Assay [10] can be described thus: Quantitative high throughput screen for delayed death inhibitors of the malarial parasite plastid, 96 hour incubation (AID 488745). Further: nearly all actives have a fitted effect of over 70% in size. Further: potency means the concentration at half of the fitted maximal effect. The method, boiled down: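 Two-generation (96 h) exposure of luciferase-reporter P. falciparum in erythrocytes, 2% hematocrit, 0.1% parasitemia final, 37 C, 5% CO2, RPMI 1640 with 0.5% Albumax. Growth inhibition scored by reduced luminescence.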

Assay [11] can be described thus: Quantitative high throughput screen for delayed death inhibitors of the malarial parasite plastid, 48 hour incubation (AID 488752). Further: nearly all actives have a fitted effect of over 65% in size. Further: potency means the concentration at half of the fitted maximal effect. The method, boiled down:
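Cultures: infected erythrocytes at final 2% hematocrit and 0.1% parasitemia in Albumax-supplemented RPMI. Parasites express integrated firefly luciferase. Incubation with compound lasts 48 h before luminescent detection of remaining reporter activity.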

The target of assay [12] is Thioredoxin reductase 1, cytoplasmic (Rattus norvegicus) (UniProt O89049). Nature of the assay: qHTS Assay for Substrates of Mammalian Selenoprotein Thioredoxin Reductase 1 (TrxR1) (AID 488772).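 Further: series mostly up to about 57 µM; a drop in NADPH fluorescence below the no-compound background marks a TrxR1 substrate.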 Summed up:
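In this dual-purpose format, potential substrates are identified from the first fluorescence read after selenite addition, not from the 8-minute delta. Rat enzyme is preincubated with NADPH and then with compound at ~22 deg C.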

Assay [13] shares this target. The assay is described as follows: qHTS Assay for Inhibitors of Mammalian Selenoprotein Thioredoxin Reductase 1 (TrxR1) (AID 488773). Further: nearly all actives have a fitted effect of over 40% in size. Further: potency means the concentration at half of the fitted maximal effect. The note with it: Potency: inhibition. Summed up:
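Inhibition is scored from the loss of NADPH fluorescence between first and last reads of an 8-min kinetic run. Selenite (400 uM) was the substrate, added after 15 min compound preincubation at room temperature.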

Assay [14] deals with M-phase phosphoprotein 8 (Homo sapiens) (UniProt Q99549). Nature of the assay: qHTS Validation Assay for Inhibitors for MPP8 Chromodomain Interactions with Methylated Histone Tails (AID 488949). Further: nearly all actives have a fitted effect of over 55% in size. Further: potency means the concentration at half of the fitted maximal effect. The method, boiled down:
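50 nM MPP8 + 50 nM b-H3K9me3 peptide, PBS pH 7.4/0.01% Tween-20, 30 min RT; + cpd 30 min RT; + AlphaScreen donor/Ni-chelate acceptor beads 10 ug/mL final, 30 min dark; luminescence read.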

Assay [15] addresses Methanococcus maripaludis chaperonin (MmCpn) (UniProt Q6LX38). The assay is described as follows: High-Throughput Screening for Modulators of Cytosolic Chaperonin Activity: MmCpn Primary Screen (AID 488978).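 Further: 50 nM MmCpn enzyme hydrolysing 30 µM ATP at 37 °C.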 Summed up: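 Steps: chaperonin 50 nM final; add compound, 5 min RT; start with ATP, 30 uM final; hold 10 min at 37C; add ADP Transcreener HTRF reagent, 5 min; read ex 320, em 590 and 665 nm.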

Assay [16] deals with Transient receptor potential cation channel subfamily V member 1 (Homo sapiens) (UniProt Q8NER1). The assay is described as follows: HTS Assay for Compounds that Act as Enhancers of the Vanilloid Receptor 1 (AID 488979). The method, boiled down: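 Calcium influx kinetics via Fluo-8 (480/520 nm) in TRPV1-expressing cells, 2000/well cultured overnight at 35.5C. Compound-alone read 3 min (agonist phase), followed by EC20 capsaicin challenge for 2 min (enhancer phase).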

Assay [17] has as its target Thyrotropin receptor (Homo sapiens) (UniProt P16473). Nature of the assay: qHTS Assay for Antagonists of the Thyroid Stimulating Hormone Receptor (AID 488980). Further: series mostly up to about 58 µM. Summed up:
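Readout is cAMP by HTRF competition between cellular cAMP and cAMP-d2 for a cryptate-labelled antibody. Antagonism was assessed in TSHR-transfected HEK293 cells stimulated with 4 nM TSH (EC80, final) in the presence of RO 20-1724.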

The target of assay [18] is D(1A) dopamine receptor (Homo sapiens) (UniProt P21728). The assay is described as follows: HTS Assay for Allosteric Agonists of the Human D1 Dopamine Receptor: Primary Screen for Agonists (AID 488981). Summed up: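 Calcium flux in an inducible, force-coupled HEK293 Trex D1 line (overnight at 30 C): agonist mode is the 180 s kinetic read after compound; potentiator mode is the following 180 s read after dopamine at EC20.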
Chain of D(1A) dopamine receptor (Homo sapiens) (P21728 whole entry, looked up): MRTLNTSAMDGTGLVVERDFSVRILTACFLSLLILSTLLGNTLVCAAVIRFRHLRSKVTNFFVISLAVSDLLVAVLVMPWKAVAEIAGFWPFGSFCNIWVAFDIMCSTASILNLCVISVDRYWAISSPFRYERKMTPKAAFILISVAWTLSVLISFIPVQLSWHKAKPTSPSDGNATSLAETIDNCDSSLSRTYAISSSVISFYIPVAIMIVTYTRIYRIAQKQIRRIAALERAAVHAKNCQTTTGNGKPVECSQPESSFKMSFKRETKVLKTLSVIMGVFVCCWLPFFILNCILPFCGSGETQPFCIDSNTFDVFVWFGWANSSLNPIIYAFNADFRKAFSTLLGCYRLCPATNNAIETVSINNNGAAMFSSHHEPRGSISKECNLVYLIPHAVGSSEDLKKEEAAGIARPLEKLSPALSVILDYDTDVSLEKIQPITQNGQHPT

Assay [19] concerns the target Flap endonuclease 1 (Homo sapiens) (UniProt P39748). Nature of the assay: qHTS Validation Assay for the Inhibitors of Human Flap endonuclease 1 (FEN1) (AID 488816). Summed up:
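qHTS format: compounds and 10 nM FEN1 incubated 15 min at room temperature before adding 50 nM substrate. Cleavage followed by reads at 0 and 15 min; normalized data fitted to a four-parameter Hill curve.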

In assay [20] the target is Chromobox protein homolog 1 (Homo sapiens) (UniProt P83916). The assay is described as follows: qHTS Validation Assay for Inhibitors of HP1-beta Chromodomain Interactions with Methylated Histone Tails (AID 488953). Further: nearly all actives have a fitted effect of over 50% in size. Further: potency means the concentration at half of the fitted maximal effect. The method, boiled down:
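Compounds pinned into a preassembled complex of HP1-beta and trimethyl-K9 histone H3(1-18) biotin peptide (50 nM each; PBS pH 7.4, 0.01% Tween-20). After 30 min, bead-based AlphaScreen detection followed.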

Chain of Chromobox protein homolog 1 (Homo sapiens) (P83916 whole entry, looked up): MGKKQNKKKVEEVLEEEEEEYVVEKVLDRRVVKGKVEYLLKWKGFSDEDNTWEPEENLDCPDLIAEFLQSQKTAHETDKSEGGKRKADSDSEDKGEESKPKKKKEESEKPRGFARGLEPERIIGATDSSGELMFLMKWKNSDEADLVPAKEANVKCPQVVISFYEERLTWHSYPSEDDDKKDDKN
Chain of Beta-2 adrenergic receptor (Homo sapiens) (P07550 whole entry, looked up): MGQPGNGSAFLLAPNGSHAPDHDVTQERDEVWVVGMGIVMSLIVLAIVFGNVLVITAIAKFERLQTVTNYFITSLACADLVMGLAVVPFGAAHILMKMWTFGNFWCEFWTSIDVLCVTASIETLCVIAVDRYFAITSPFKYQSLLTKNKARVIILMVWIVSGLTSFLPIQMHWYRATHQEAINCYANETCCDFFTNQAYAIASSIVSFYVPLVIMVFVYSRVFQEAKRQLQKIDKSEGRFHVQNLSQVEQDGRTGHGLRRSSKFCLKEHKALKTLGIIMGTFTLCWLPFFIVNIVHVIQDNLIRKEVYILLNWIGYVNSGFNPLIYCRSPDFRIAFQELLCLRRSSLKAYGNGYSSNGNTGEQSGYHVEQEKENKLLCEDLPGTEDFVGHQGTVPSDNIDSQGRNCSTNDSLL
Chain of Thioredoxin reductase 1, cytoplasmic (Rattus norvegicus) (O89049 whole entry, looked up): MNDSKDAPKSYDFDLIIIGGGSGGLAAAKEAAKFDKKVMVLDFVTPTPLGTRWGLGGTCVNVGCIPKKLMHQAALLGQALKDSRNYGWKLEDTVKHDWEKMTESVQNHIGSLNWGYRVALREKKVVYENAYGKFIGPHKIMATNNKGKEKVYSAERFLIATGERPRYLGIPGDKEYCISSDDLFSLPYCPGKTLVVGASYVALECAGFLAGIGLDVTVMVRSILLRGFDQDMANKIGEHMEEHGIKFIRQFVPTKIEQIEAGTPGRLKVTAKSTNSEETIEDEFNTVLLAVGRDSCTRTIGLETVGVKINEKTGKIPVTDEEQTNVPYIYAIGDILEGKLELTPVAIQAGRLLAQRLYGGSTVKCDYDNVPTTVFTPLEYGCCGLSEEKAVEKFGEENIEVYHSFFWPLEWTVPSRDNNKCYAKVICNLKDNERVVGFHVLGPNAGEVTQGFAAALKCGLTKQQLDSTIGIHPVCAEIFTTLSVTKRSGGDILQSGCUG
Chain of ATP-dependent 6-phosphofructokinase (Trypanosoma brucei brucei) (O15648 whole entry, looked up): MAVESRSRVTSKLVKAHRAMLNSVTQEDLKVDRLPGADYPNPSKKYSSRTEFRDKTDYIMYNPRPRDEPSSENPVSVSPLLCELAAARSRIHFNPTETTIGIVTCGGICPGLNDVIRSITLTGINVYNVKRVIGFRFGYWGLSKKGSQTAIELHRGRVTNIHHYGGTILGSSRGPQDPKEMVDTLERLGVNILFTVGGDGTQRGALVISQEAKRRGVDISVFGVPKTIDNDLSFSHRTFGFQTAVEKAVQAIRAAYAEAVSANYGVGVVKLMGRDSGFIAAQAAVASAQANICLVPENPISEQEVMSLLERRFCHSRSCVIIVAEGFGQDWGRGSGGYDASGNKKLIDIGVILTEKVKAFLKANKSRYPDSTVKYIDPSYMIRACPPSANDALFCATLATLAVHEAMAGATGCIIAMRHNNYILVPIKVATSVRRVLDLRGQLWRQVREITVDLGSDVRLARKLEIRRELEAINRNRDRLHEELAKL
Chain of DNA polymerase III PolC-type (Bacillus subtilis (strain 168)) (P13267 whole entry, looked up): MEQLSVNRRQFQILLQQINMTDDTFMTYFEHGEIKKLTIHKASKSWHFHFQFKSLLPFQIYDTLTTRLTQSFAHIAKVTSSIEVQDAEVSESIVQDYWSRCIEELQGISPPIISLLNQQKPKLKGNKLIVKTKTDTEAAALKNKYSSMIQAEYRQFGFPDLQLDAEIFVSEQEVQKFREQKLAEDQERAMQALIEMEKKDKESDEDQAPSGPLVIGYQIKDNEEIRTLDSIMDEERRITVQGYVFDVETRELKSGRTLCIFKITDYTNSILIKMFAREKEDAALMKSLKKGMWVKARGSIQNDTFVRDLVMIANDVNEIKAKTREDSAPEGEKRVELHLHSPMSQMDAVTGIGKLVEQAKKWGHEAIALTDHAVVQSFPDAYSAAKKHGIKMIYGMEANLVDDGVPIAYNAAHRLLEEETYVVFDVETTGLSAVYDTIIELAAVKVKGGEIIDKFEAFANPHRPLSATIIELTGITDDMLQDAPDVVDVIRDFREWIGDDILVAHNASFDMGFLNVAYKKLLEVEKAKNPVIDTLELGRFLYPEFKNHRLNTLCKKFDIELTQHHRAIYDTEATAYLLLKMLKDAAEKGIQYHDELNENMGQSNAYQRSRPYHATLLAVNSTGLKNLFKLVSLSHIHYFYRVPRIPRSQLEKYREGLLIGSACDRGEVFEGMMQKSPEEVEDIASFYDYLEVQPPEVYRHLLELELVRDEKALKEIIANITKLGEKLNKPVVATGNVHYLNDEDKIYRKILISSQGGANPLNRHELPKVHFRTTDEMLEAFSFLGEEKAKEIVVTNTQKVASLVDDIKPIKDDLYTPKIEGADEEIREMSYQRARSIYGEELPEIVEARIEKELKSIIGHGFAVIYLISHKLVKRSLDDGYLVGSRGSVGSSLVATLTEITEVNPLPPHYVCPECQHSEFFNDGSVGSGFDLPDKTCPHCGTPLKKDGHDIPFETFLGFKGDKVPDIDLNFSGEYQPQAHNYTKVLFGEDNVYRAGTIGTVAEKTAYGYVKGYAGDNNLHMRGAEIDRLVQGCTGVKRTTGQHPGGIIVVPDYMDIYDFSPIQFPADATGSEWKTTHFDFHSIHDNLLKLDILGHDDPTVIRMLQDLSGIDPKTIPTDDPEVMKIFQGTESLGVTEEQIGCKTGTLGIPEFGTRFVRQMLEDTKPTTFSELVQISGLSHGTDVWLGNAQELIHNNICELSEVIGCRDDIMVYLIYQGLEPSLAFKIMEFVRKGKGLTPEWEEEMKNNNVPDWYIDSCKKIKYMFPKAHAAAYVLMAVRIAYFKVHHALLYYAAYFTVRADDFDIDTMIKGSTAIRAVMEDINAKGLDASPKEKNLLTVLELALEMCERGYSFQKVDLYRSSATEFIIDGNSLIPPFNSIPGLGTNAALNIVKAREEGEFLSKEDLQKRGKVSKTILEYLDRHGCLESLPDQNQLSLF
Chain of Tumor susceptibility gene 101 protein (Homo sapiens) (Q99816 whole entry, looked up, the tested form may be a part): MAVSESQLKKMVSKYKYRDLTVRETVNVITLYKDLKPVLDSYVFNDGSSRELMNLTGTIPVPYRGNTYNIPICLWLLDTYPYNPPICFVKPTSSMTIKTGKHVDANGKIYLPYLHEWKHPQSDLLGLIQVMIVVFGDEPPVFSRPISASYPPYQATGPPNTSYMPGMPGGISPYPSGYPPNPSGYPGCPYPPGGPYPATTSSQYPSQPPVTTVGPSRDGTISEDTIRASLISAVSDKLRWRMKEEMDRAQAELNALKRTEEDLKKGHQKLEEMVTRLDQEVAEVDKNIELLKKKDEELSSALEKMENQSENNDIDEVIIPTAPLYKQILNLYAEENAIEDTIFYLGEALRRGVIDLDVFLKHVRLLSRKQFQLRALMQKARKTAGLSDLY
Chain of Ubiquitin carboxyl-terminal hydrolase 2 (Homo sapiens) (O75604 whole entry, looked up): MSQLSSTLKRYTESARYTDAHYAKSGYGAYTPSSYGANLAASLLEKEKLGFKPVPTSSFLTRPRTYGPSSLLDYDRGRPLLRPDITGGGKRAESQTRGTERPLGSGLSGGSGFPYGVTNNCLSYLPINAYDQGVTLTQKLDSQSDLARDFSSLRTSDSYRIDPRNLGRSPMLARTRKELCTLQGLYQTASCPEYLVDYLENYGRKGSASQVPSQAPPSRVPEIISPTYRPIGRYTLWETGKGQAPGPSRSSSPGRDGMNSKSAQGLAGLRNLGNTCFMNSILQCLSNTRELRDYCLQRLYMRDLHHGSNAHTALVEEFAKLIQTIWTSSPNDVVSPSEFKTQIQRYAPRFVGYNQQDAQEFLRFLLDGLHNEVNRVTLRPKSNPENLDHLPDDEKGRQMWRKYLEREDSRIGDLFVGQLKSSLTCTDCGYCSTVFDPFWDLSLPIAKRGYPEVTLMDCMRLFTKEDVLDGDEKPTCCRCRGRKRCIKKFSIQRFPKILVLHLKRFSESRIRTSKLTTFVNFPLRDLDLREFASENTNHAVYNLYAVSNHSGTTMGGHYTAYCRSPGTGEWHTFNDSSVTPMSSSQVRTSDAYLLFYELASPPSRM
Chain of Flap endonuclease 1 (Homo sapiens) (P39748 whole entry, looked up): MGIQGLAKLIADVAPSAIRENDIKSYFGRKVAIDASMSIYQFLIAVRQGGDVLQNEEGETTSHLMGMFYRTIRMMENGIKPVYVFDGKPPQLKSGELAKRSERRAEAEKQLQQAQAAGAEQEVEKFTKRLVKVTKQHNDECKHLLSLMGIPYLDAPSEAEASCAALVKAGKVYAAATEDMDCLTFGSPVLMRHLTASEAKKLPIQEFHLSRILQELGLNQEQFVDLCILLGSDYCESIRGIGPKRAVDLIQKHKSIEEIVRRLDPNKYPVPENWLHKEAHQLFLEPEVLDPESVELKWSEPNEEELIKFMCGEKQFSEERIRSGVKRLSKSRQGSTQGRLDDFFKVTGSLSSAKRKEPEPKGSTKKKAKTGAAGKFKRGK

On to `Cc1sc2ccccc2c1CC1=NCCN1`, for which the Potency result in [1], in [2], in [3], in assay [4], in [5] and in [7] was “inactive” each time. Besides, the Potency entry in [9], in assay [10], in assay [11], in assay [13], in [14] and in assay [18] was “inactive” each time. Moreover, the result in [6], in [8], in assay [12], in assay [15], in assay [16] and in [17] was inactive.

Consider `NC(=O)c1ccc(OCC(O)CN2CC=C(c3ccc(F)cc3)CC2)cc1` (stereo not drawn), for which the Potency entry in [1], in assay [2], in assay [3], in assay [4], in [5] and in [7] was “inactive” throughout. Further, the Potency result in [9], in [10], in [11], in [13], in assay [19] and in assay [14] was “inactive” each time. For the same compound, the Potency result in [18] is “inactive”. For the same compound, the result in assay [6], in assay [8], in assay [12], in [15], in assay [16] and in assay [17] was inactive.

With `NNC(N)=O`, the Potency result in assay [1], in assay [2], in [3], in [4], in [5] and in assay [7] was “inactive” each time. In addition, the Potency result in [9], in assay [10], in assay [11], in assay [13], in assay [19] and in assay [14] was “inactive” throughout. In addition, the Potency result in assay [20] and in assay [18] was “inactive” in each case. Moreover, the call in assay [6], in [8], in assay [12], in assay [15], in assay [16] and in assay [17] was inactive.

Turning to `NC(CCCCCP(=O)(O)O)C(=O)O` (stereo not drawn), the Potency entry in [1], in assay [2], in assay [3], in assay [4], in assay [5] and in assay [7] was “inactive” in each case. Moreover, the Potency entry in [9], in assay [10], in assay [11], in [13], in [19] and in assay [14] was “inactive” each time. The Potency result in assay [20] and in assay [18] was “inactive” each time. For the same compound, the call in [6], in assay [8], in [12], in assay [15], in assay [16] and in [17] was inactive.

On to `O=C(O)c1cc[c]([Hg][Cl])cc1`, for which the Potency entry in assay [1], in [2], in assay [3], in assay [4] and in assay [19] was “inactive” each time. Besides, the Potency in assay [5] is 4.74 µM (active); in assay [9] it was 0.269 µM (active); in assay [10], 2.08 µM (active); in [11], 4.15 µM (active); in assay [13], 0.299 µM (active); in assay [14], 5.32 µM (active). Moreover, in [20], the Potency was 39.8 µM (active). Besides, the result in [6], in assay [8], in assay [12], in assay [15], in assay [16] and in [17] was inactive.

In the case of `COc1ccc2c(c1)C13CCCCC1C(C2)N(C)CC3` (stereo not drawn), the Potency entry in assay [1], in assay [2], in assay [3], in assay [4], in assay [5] and in assay [7] was “inactive” throughout. In addition, the Potency entry in [11], in assay [13], in assay [19], in [14] and in assay [20] was “inactive” each time. Moreover, the call in assay [6], in [8], in [12], in [15], in [16] and in assay [17] was inactive.

As to `C=CCN1CC[C@]23c4c5ccc(O)c4O[C@H]2/C(=N/NC(=O)c2ccccc2)CC[C@@]3(O)[C@H]1C5`, the Potency result in assay [1], in [2], in [3], in assay [4], in assay [5] and in assay [7] was “inactive” each time. Also, the Potency result in assay [13], in assay [19], in assay [14] and in assay [20] was “inactive” in each case. Moreover, the call in assay [6], in assay [8], in assay [12], in assay [15], in assay [16] and in [17] was inactive.
